# NTR1 agonist: agonists of human neurotensin receptor NTR1 | P30989 | NTR1-U2OS beta-arrestin-GFP spot imaging, agonist mode | activation, % at 20 µM | hit rate 0.17% among 330,000 | AID 493036;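 active = activation at or above 40% of the spot to cytoplasm intensity ratio, with at least 20 cells analyzed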;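 also: 0% = DMSO without peptide and 100% = 100 nM NTR1 peptide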
# Beta2AR agonist: activates human beta-2 adrenergic receptor causing internalization; P07550; Am2.2-beta2AR cells, FAP receptor internalization, flow cytometry; response, % (no concentration beside the values); hit rate 0.43% among 340,000;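 active = response above a set limit, near 3 SD of response in nonfluorescent compounds, cut at about 42% in these data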
# Target sequence (P07550 whole entry, looked up): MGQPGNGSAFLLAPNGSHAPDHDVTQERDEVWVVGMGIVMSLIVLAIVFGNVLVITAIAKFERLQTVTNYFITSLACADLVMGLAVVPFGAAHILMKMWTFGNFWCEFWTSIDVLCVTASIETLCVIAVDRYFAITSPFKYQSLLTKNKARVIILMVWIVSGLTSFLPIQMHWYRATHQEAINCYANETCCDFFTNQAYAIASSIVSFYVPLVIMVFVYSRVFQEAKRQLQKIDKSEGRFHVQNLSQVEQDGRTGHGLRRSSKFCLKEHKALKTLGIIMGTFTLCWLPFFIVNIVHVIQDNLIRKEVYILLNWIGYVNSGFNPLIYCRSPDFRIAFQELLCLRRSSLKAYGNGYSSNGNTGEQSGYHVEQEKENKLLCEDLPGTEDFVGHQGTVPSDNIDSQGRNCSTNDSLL
# VLA-4 inh: inhibition in a human VLA-4 binding assay; P13612; inhibition, % (about 7 µM as worked out from the volumes in the protocol); hit rate 0.2% among 330,000; VLA-4 expressing cells, ligand binding flow cytometry; in the data active = inhibition above about 50%
# A1 inh: inhibitors of the anti-apoptotic protein A1, read as caspase activation; MEF A1-2A-BIM cells, Caspase-Glo 3/7 luminescence, 3 h; percent of clofoctol response, vehicle zero; caspase activation, % (no concentration beside the values); hit rate 0.066% among 330,000; AID 2462;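 active = over half of replicate activation scores above 10%, or exactly half above 10 with the replicate mean above 10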
# GRK2 aptamer HTS: blocks RNA aptamer binding to human GRK2. bead flow cytometry, FAM-aptamer displacement from GRK2. inhibition of aptamer binding, % at 10 µM. P25098. hit rate 0.59% among 330,000;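 active = inhibition of aptamer binding above 40%, roughly 3 SD of noise, on plates passing a quality check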;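 also: median bead fluorescence of bound FAM aptamer so fluorescent compounds give negative values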
# NTR1 ag confirm: confirmation of agonists of human NTR1; shares compounds with NTR1 agonist; NTR1-U2OS beta-arrestin-GFP translocation imaging; activation, % at 20 µM; hit rate 38% among 480;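 active = mean activation at 20 µM of at least 40%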;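 also: 0% = DMSO without peptide and 100% = 100 nM NTR1 peptide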
# Beta2AR ag CP1: agonists of human beta-2 adrenergic receptor; shares compounds with Beta2AR agonist; Am2.2-beta2AR cells, FAP surface receptor, flow cytometry; stronger effect = lower value; percent response (surface receptor), % at 10 µM; hit rate 25% among 1,100; AID 540358;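 active = surface receptor percent response at or below 58%, roughly 3 SD from nonfluorescent compounds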
# B2AR FAP counter: flagged in Am2.2 fluorescence counterscreen for beta-2AR agonists | shares compounds with Beta2AR agonist | Am2.2 cells, FAP fluorogen flow cytometry; stronger effect = lower value | calls only at 10 µM | 1,100 tested, under 10 active | AID 588765;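 active = percent response below a set limit in fluorescence channel 1 and below 50% in channel 8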
# An asterisk follows results filed as active; i = inactive; x = no result given; + = active, no number. The list is not random: actives were taken first. Their share in the collection is about 1.3%.
SMILES,NTR1 agonist,Beta2AR agonist,VLA-4 inh,A1 inh,GRK2 aptamer HTS,Beta2AR ag CP1,B2AR FAP counter,others
CCN1CCC(NCC2CCCCC2)CC1,-1,4,9,0,3,x,x,
CCOc1c(Cl)cc(CNC(C)C(O)c2ccccc2)cc1OC (stereo not given),1,7,15,-1,0,107,i,
Cc1ncc2n1-c1ccc(Cl)cc1C(c1ccccc1F)=NC2,1,-11,29,x,0,x,x,
CC(NCc1ccc(Cl)cc1Cl)C(O)c1ccccc1 (stereo not given),-1,-4,-2,0,0,117,i,
Cn1cccc1C1CCCN1CC(=O)Nc1ccc(C#N)c(Cl)c1 (stereo not given),-1,2,-6,0,1,x,x,
COc1ccc(C(O)CNC(C)C)c(F)c1OC (stereo not given),0,-13,9,-1,0,116,i,
CN1[C@@H]2CC[C@H]1CC(OC1c3ccccc3CCc3ccccc31)C2 (stereo not given in full),9,26,32,2,0,x,x,
CC(NCc1ccc(Cl)cc1)C(O)c1ccccc1 (stereo not given),0,-5,10,0,2,102,i,
c1ccc(-c2cc(-c3ccccc3)[n+](-c3ccccc3)c(-c3ccccc3)c2)cc1,67*,29,1,3,8,x,x,NTR1 ag confirm=65*
COc1ccc(CCC(C)NCCc2ccccc2)cc1 (stereo not given),-1,-4,-5,1,0,x,x,
COc1ccc(C(c2ccc(OC)cc2)C(Cl)(Cl)Cl)cc1,8,3,13,0,0,x,x,
COC(=O)C1=C(c2ccc(OCc3ccccc3)cc2)C[C@@H]2CC[C@H]1N2C(=O)NCc1ccc(OC)c(OC)c1,1,1,12,-1,10,103,i,
CN(C)c1ccc(-[n+]2c(-c3ccccc3)cc(-c3ccccc3)cc2-c2ccccc2)cc1,31,0,x,x,x,x,x,
COc1ccc(C(O)C(C)NC(C)C(O)c2ccc(OC)cc2)cc1 (stereo not given),2,-1,-3,1,0,123,i,
CC(CCc1ccccc1)NC(C)C(O)c1ccc(O)cc1 (stereo not given),-2,4,-353,-2,0,109,i,
CN(C)C(CNC(=O)Cc1c(Cl)cccc1Cl)c1ccccc1 (stereo not given),-1,4,-7,0,0,x,x,
CC(C)(C)C(=O)C(Oc1ccc(Cl)cc1)n1cncn1 (stereo not given),x,0,x,x,x,x,x,
COC(=O)C1=C(c2cc3ccccc3s2)C[C@@H]2CC[C@H]1N2C(=O)NCc1ccc(C(F)(F)F)cc1,-1,74*,19,0,2,89,i,
C1CCC2CCCCC2C1 (stereo not given),1,0,15,0,0,x,x,
CCC[C@H](N[C@@H](CCC)[C@H](O)c1ccccc1)[C@H](O)c1ccccc1,-1,-6,0,1,0,112,i,
CCOC(=O)C1(c2ccccc2)CCN(CC(=O)c2ccc(NC(C)=O)cc2)CC1,x,13,x,x,x,x,x,
COc1ccc(C[C@H]2NC[C@H](O)[C@H]2OC(C)=O)cc1,8,94*,24,7.5*,0,28*,+,
COC(=O)C1=C(c2ccc(Cl)c(C(F)(F)F)c2)C[C@@H]2CC[C@H]1N2C(=O)NCCOc1ccc(OC)cc1,7,11,0,0,0,x,x,
CC(=O)O[C@H]1CCC2C3CC[C@H]4[C@@H](O)[C@H](O)CC[C@]4(C)C3CC[C@@]21C (stereo not given in full),x,-6,x,x,x,x,x,
CC(NCc1cccc(Cl)c1Cl)C(O)c1ccccc1 (stereo not given),1,-12,5,1,0,109,i,
SMILES,NTR1 agonist,Beta2AR agonist,VLA-4 inh,A1 inh,GRK2 aptamer HTS,Beta2AR ag CP1,B2AR FAP counter,others
CCCCC(CC)CNCC(O)c1ccccc1 (stereo not given),0,-11,-2,1,0,x,x,
COc1ccc(CCNC2CCCCC2)cc1,0,-7,12,1,0,x,x,
COC(=O)[C@]12OC[C@]34C([C@@H](O)[C@@H]1O)[C@]1(C)CC(=O)C(O)=C(C)[C@@H]1C[C@H]3OC(=O)[C@H](O)[C@@H]24 (stereo not given in full),6,42*,x,0,x,64,i,
O=C(Cc1ccccc1)NC(Cc1ccc(Cl)cc1)C(=O)O (stereo not given),2,-3,-1,1,2,x,x,
CC(Cc1ccc(O)cc1)NCC(O)c1ccc(O)c(O)c1 (stereo not given),x,x,x,x,x,9.6*,i,
COc1ccc(CNCCc2c(C)[nH]c3ccc(OC(F)(F)F)cc23)c(OC)c1,8,43*,20,0,0,81,i,
CC[C@H]1CN2CC[C@@]3(C(=O)Nc4ccccc43)[C@@H]2C[C@@H]1/C(=C\OC)C(=O)OC,-2,x,21,1,4,x,x,
Cc1ccc(-c2cc(-c3ccccc3)cc(-c3ccccc3)[n+]2-c2ccccc2)cc1,50*,32,-1,0,0,x,x,NTR1 ag confirm=82*
CNCC(O)c1ccc(O)cc1 (stereo not given),3,x,7,1,2,x,x,
COc1cc(OC)c(OC)cc1CNC(C)C(O)c1ccccc1 (stereo not given),-1,6,7,0,0,118,i,

# Assay outcomes (PubChem BioAssay)
